The supplement of paper PMC6555819

System: PXR:RXRa (NR concentration 270 nM, RXRa partner concentration 90 nM)
Assay: PBM binding z-score (relative to random genomic background probes); higher = stronger binding; sequences stand for … in GC…GCGATTGACAGCGTAGAATGAAGG
Procedure, shortened: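 Random background probes are the reference for binding z-scores. These scores derive from regression-normalized fluorescence on custom Agilent 4×180K protein-binding microarrays incubated 1 h with ligand-free nuclear receptor dimers. Binding was detected with antibodies against each partner (one per run).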

Row | Sequence | PBM binding z-score
1 | TCATTTAGGTAAAAGGTGAAAGTCGGTGTGGTAA | 1.42
2 | CCTAGTTAGTCAGGAGGTCACACACCGGATATGA | 4.33
3 | TATACAGGGTCAAAGGCCAGAGGACGAATGTCGA | 4.5
4 | GTACCAAGGTGAATAGGTGGTTGATGAGTAGGCG | -0.428
5 | CGAACGAGGGCAGGAGTTGATAGCAAATGCCGAT | -0.216
6 | CCTTACGGGTCACGAGGCTATAGCACGACGAGCG | 3.26
7 | TCTATTAGTTGAAGGACAACCGACGAGTCCGTTT | 1
8 | CGTCCAAGGCCATAGGAGGTCAGTGAAGACAGAT | 3.03
9 | CCTACTGGGCCATTCAGAGGTCATTCATCATATG | 4.81
10 | AGAATGAGGTTATACGTGGATCAGGGAAGAAAGT | 1.17
11 | TCATATATGTAATACAGGTGAAAGTCGGCATCTA | 0.801
12 | ATCGAAAGGTCGGGGTGAGTATAGAGAAAGGGAA | 2.77
13 | ATCTCTAGGTAAAGTTCAGGGAAAGATCGATAGA | 2.17
14 | ATATGTAGGTTACATCCGGGTCACTCAGGCTATG | 3.29
15 | GCTAGAAGGCCATTTGGGTCACTCAATGACGGGC | 1.19
16 | GGAACGAGGGCTAGTTGATAGCAGAGTTTGATGG | -0.534
17 | TGAACGAGGTTAAAGATCAGGGAACGTGGCGTCG | 1.99
18 | TCATATAGGTAAAGATGAAAGTCGAACGATATGA | -0.0573
19 | AGAACGAGGGCAATGAGTTGATACCACGGGTGGC | 1.66
20 | CAGCCTGGGTCAGGGCCAGTATAGGAGGAACGTT | 0.109

Row | Sequence | PBM binding z-score
21 | CCTTACGGGTCACGAGGTTATAACACGACGAGCG | 4.38
22 | TCTGCGAGGTCAACGATGGTCAGCTAATCTGCTA | 5.4
23 | GCTAGCAGCCCATTTGGGTCACTCAATGACGGGC | -0.106
24 | CCTGCTGGGTCAATGGTCAGCTAAAGCAGCTCGC | 0.874
25 | TAGCCTAAGTCATTCAGGGGCCAGTATAGAAAGC | 0.14
26 | CCTTACGGGTCACTAACAGGTTATAGCATTTGGA | 3.28
27 | TTCCCAAGGTGAAAGGTCGTTGATGCACGCCTTG | 4.12
28 | AGAACGAGGGCACGCTGAGTTGATATCAGAGTAG | 1.44
29 | CTACCAAGGTGAACAAGGTCGTGGATTACTATTC | 2.46
30 | CGAACTAGGGCAAGGACAGTGAATCTCCGCACGC | -0.332
31 | CGAATTAGGTCAGAACAGGACAGTGAAGGATGAT | 1.09
32 | GCTCCTAGGTCAGGTTGGTCAGCTAACGGGTACG | 0.632
33 | TTACCTAGGTGAAAGGTCGTTGATGCACGCCTTG | 3.69
34 | TCTATTAGTTGATTAGGGCAACCAAAACAGCGGA | 0.429
35 | TCGAGTTGGTCAAAGGTCACACACTCGAAATGCG | 6.29
36 | CAAACTAGGTCACGAAAGGACAAAGTCGAATGAC | 4.22
37 | TAGCCTAGGTCAGATCGAGCCAGTATACGCTATA | 0.136
38 | AATACAGGGTCACTAGGCCAGACTAGGTACGAAT | 3.06
39 | CGTCCGAGGTCAGAGAGGTCAGTGAATGCCGAGT | 6.53
40 | CAAACTAAGTCACAGAGGTCAAAGTCCGTGCGTA | 5.86
